# Most compounds without a hit are left out; they make up all but 3.4% or so of the library.
# NF-kB neuron act – raises NF-kB expression in human neuronal cells; NF-kB reporter expression; stronger effect = higher value; fold change at 12.5 µM; hit rate 1.6% among 190,000; in the data active = fold change above about 3.3
# hgDAF-12 ag – agonists of H. glycines DAF-12 nuclear receptor; HEK293 GAL4-hgDAF12 UAS-luciferase reporter, agonist luminescence; normalized to butyrate control; activation, % at 6.8 µM; hit rate 1.8% among 370,000;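 active = activation above a cutoff set at the mean of all screened compounds plus 3 SD, cut at about 10% in these data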;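 note: 0% = DMSO wells and 100% = sodium butyrate wells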
# hcDAF-12 act – H. contortus DAF-12 activation, primary screen; HEK293 hcDAF-12 lit1-tk-luc reporter, luminescence; 0% DMSO, 100% Δ7-dafachronic acid; activation, % at 6.8 µM; hit rate 1.4% among 370,000;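 active = activation above the mean of all tested compounds plus 3 SD, cut at about 5.5% in these data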;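 note: 100% = response to 3 µM Δ7-dafachronic acid high control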
# APP 5'UTR act – activates APP 5'UTR luciferase reporter | SH-SY5Y APP 5'UTR luciferase reporter, luminescence; zero percent = DMSO vehicle wells | activation, % at 2 µM | hit rate 1% among 190,000;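 active = activation above a set limit, based on mean plus 3 SD of controls, cut at about 140% in these data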
# ssDAF-12 act – activates DAF-12 receptor from parasite S. stercoralis; HEK293 ssDAF-12/GRIP1 lit1-tk-luc reporter, luminescence; % of 3 µM dafachronic acid response; hit rate 1% among 370,000; activation, % at 6.8 µM;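 active = activation above the mean over all tested compounds plus 3 SD, cut at about 0.9% in these data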;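 note: 0% = DMSO-only wells and 100% = 3 µM delta7-dafachronic acid wells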
# LXRb hcDAF ctr – counter-screen for hcDAF-12 agonists: agonists of human LXR-beta. shares compounds with hcDAF-12 act. HEK293 Gal4-LXR tk-luc reporter, luminescence, 24 h; normalized: DMSO 0%, positive control 100%. activation, % at 6.8 µM. 3,400 tested, under 10 active;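 active = mean percent activation of the reporter above a cutoff set as the average over tested compounds plus their standard deviation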
# Target sequence (P55055 whole entry, looked up, the tested form may be a part): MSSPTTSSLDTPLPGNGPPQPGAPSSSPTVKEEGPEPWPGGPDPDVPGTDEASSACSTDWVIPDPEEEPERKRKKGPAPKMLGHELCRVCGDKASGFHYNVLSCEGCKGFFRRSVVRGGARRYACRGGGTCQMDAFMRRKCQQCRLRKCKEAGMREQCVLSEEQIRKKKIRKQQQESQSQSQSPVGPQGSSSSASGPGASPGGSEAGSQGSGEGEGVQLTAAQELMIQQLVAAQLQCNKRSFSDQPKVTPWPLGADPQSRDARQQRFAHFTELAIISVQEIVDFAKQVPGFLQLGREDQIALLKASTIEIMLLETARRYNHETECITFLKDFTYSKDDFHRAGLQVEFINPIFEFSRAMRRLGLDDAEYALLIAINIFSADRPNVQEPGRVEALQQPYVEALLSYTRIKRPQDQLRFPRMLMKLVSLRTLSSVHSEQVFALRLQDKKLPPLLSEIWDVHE
# hcDAF12 ag – confirmation of H. contortus DAF-12 agonists | shares compounds with hcDAF-12 act | HEK293 hcDAF-12 lit1-tk-luc reporter, luminescence; % of Δ7-dafachronic acid response | activation, % at 6.8 µM | hit rate 61% among 3,400 | AID 743032;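 active = mean activation across triplicate tests above the threshold derived from the earlier primary screen, cut at about 5.5% in these data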;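 note: 0% = DMSO only wells and 100% = 3 µM Δ7-dafachronic acid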
# hgDAF12 ag – confirmation of H. glycines DAF-12 agonists | HEK293 GAL4-hgDAF12 luciferase reporter, agonist mode; percent of butyrate response | shares compounds with hgDAF-12 ag | activation, % at 6.8 µM | hit rate 80% among 3,300;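 active = mean activation over triplicate wells above the hit cutoff derived from the earlier primary screen, cut at about 11% in these data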;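 note: 0% = DMSO low control and 100% = 2 mM sodium butyrate high control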
# LXR ag 2 – LXR-beta agonism as DAF-12 counter-screen; activation, % at 6.8 µM; shares compounds with hgDAF-12 ag; 3,300 tested, under 10 active; HEK293 Gal4-LXR luciferase reporter, 24 h;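 active = mean activation of the triplicate above a set limit carried over from the primary screen, none filed active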
# The depositor's hits bear a star; . = no result given.
SMILES,NF-kB neuron act,hgDAF-12 ag,hcDAF-12 act,APP 5'UTR act,ssDAF-12 act,LXRb hcDAF ctr,hcDAF12 ag,hgDAF12 ag,LXR ag 2
O=C(CN1C(=O)C2C3C=CC(C4CC34)C2C1=O)Nc1cnc2ccccc2c1 (configuration not stated),1.2,1,7.5*,-9,0,0,2,.,.
O=C(OC12CCCN(C1)/C(=C/c1ccccc1)C2)c1cccc(F)c1 (configuration not stated),.,-2,-2,.,-1,.,.,.,.
COC(=O)[C@H](C(C)C)N(CCCc1cn(Cc2ccc(C)cc2)nn1)S(=O)(=O)c1ccccc1Br,.,-5,-1,.,-2,.,.,.,.
c1ccc(-c2csc(Nc3cccnc3)n2)cc1,1.1,21*,8.1*,53,1.5*,0,7.9*,14*,1
COc1ccc(Cn2ccc3ccc(-c4ccc5ccn(Cc6ccc(OC)cc6)c5c4)cc32)cc1,.,1,0,.,0,.,.,.,.
Cc1ccc(-c2cc(-c3ccccc3C)[nH]n2)c(O)c1,6.3*,14*,6.8*,120,1,1,5,17*,1
c1ccc(N=NC2=NN(c3ccccc3)CS2)cc1,.,16*,16*,.,1.7*,1,8.3*,12*,0
O=C(CNS(=O)(=O)c1cc2ccccc2s1)N1CCN(c2ccccn2)CC1,.,-2,-2,.,-1,.,.,.,.
O=C(N/N=C/c1cccnc1)c1[nH]ncc1Br,1.2,13*,6.8*,27,0,0,1,5,0
Cc1ccc(S(=O)(=O)/N=C(/NC(=S)Nc2ccccc2)c2ccccc2)cc1,6*,28*,14*,144*,2.6*,1,5,20*,1
Cc1ccc(-c2nnc(SCC(=O)NNC(=S)Nc3ccccc3)n2C2CCCCC2)cc1,.,0,-2,.,-1,.,.,.,.
Cc1nc2cc(NC(=O)Nc3ccccc3Cl)ccc2n1C,3.9*,15*,7.1*,193*,0,2,7.8*,20*,1
O=C(O)COc1ccccc1/C=N/NC(=O)c1cc2ccccc2cc1O,.,10,11*,.,2.7*,0,5,.,.
O=[N+]([O-])c1cccc(COc2ccc(CN3CCOCC3)cc2)c1,.,20*,7.8*,.,1.4*,1,6.6*,16*,1
COc1cccc(C(=O)Nc2cccc(NC(=O)c3ccccc3Cl)c2)c1,.,-3,-1,.,-1,.,.,.,.
c1ccc2oc(SCc3cn4ccsc4n3)nc2c1,3,9,3,127,1,.,.,.,.
CCOC(=O)c1ccc(Nc2ncccc2[N+](=O)[O-])cc1,7.8*,18*,6.0*,151*,1.7*,.,.,19*,1
O=C(NCCc1ccc(F)cc1)c1ccc(Sc2ccccc2Cl)c([N+](=O)[O-])c1,.,1,1,.,0,.,.,.,.
Cc1ccc(C(=O)Nc2ccc3nccnc3c2)cc1,8.4*,13*,9.0*,145*,1,2,7.7*,16*,1
COC(=O)[C@]12C[C@H](CC(=O)NCCCCc3ccccc3)C(=O)N(CCc3ccc(OC)c(OC)c3)C1=C[C@H](C1CCCC1)O[C@@H]2C,.,0,-2,.,-1,.,.,.,.
O=C(CNC(=O)c1cccs1)c1ccc(Br)cc1,.,15*,2,.,-1,.,.,14*,1

# Source: PubChem BioAssay
